Values joined by “and” are separate entries in the source; they are usually repeats but may differ in a detail not shown here. Equal entries are not always repeated. Compounds without any hit were thinned out: in the full panel of roughly 83,000, 20% have a hit.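 Testing used 96-well plates and a 48-hour single-concentration exposure. Example: -40 means 40% of the starting cells died.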 Active and inactive are the calls of the source. Rule for the calls: active = growth percent below 10; inactive = the rest.
Experiments:
Assay in all cases: NCI-60 one-dose screen, 48 h (100 = growth as untreated, 0 = no growth, -100 = all killed)
Settings in all cases: 10 µM unless noted
NCI-H23 lung = tested on: NCI-H23 lung
NCI-H226 lung = tested on: NCI-H226 lung
HOP-62 NSCLC = tested on: HOP-62 NSCLC
NCI-H460 lung = tested on: NCI-H460 lung
HOP-92 NSCLC = tested on: HOP-92 NSCLC
NCI-H522 lung = tested on: NCI-H522 lung
A549/ATCC NSCLC = tested on: A549/ATCC NSCLC
786-0 renal = tested on: 786-0 renal
COLO 205 colon = tested on: COLO 205 colon
NCI-H322M lung = tested on: NCI-H322M lung

Measured: growth

CC1SC(=S)N(c2ccc(Cl)cc2)C1=O (configuration not stated)
inactive: NCI-H23 lung 104% and 92.2% | NCI-H226 lung 92.9% and 97.2% | HOP-62 NSCLC 92.4% and 92.7% | NCI-H460 lung 100% and 108% | HOP-92 NSCLC 77.6% | NCI-H522 lung 89.8% | A549/ATCC NSCLC 93.8% and 95.7% | 786-0 renal 91.5% and 93.1% | COLO 205 colon 124% and 107%

CC1=CC(O)C2CC1C2(C)C (configuration not stated)
inactive: NCI-H23 lung 112% and 110% | NCI-H226 lung 98.1% and 97.9% | HOP-62 NSCLC 93.4% and 102% | NCI-H460 lung 108% | HOP-92 NSCLC 100% and 78.2% | NCI-H522 lung 86.2% and 92% | A549/ATCC NSCLC 91.9% and 106% | 786-0 renal 95.7% and 110% | COLO 205 colon 94.5% and 112%

CN(C)c1ccc(C(=C2C=CC(=[N+](C)C)C=C2)c2ccc(N(C)C)cc2)cc1 (tested in a mixture with another compound)
active: NCI-H23 lung -49% | NCI-H226 lung -60% | HOP-62 NSCLC -34.2% | NCI-H460 lung -75.1% | HOP-92 NSCLC -66.8% | NCI-H522 lung -47% | A549/ATCC NSCLC -18.2% | 786-0 renal -90.4% | COLO 205 colon -97.7%

CCOC(=O)/C(=C\c1ccc(-c2ccccc2)cc1)C(C)=O
inactive: NCI-H23 lung 100% | NCI-H226 lung 101% | HOP-62 NSCLC 110% | NCI-H460 lung 103% | HOP-92 NSCLC 101% | NCI-H522 lung 87.6% | A549/ATCC NSCLC 111% | 786-0 renal 105% | COLO 205 colon 104%

CCN1/C(=C\c2cc[n+](CC)c3ccccc23)C=Cc2ccccc21
active: NCI-H460 lung -32.8% | HOP-92 NSCLC -21.9% | COLO 205 colon -35.2%
inactive: NCI-H23 lung 12.7% | NCI-H226 lung 19.6% | HOP-62 NSCLC 18.7% | NCI-H522 lung 12.4% | A549/ATCC NSCLC 18.9% | 786-0 renal 25%

Cc1cc(N)c2ccccc2[n+]1CCCCCCCCCC[n+]1c(C)cc(N)c2ccccc21
inactive: NCI-H226 lung 13.8% and 31.5% | HOP-62 NSCLC 16.3% and 25.4% | 786-0 renal 18.7% and 20.8%
29.9% (inactive) and -17% (active): A549/ATCC NSCLC
active: NCI-H23 lung 5.83% and -29.4% | NCI-H460 lung 1.44% and -18.2% | HOP-92 NSCLC -22.2% and 7.42% | NCI-H522 lung -8.65% and -8.09% | COLO 205 colon -50.2% and -45.7%

C=C(Cl)C(=NC(C)(C)C)Nc1ccccc1C
inactive: NCI-H226 lung 102% | NCI-H322M lung 109% | HOP-62 NSCLC 92.4% | NCI-H460 lung 106% | HOP-92 NSCLC 84.9% | NCI-H522 lung 67.7% | A549/ATCC NSCLC 111% | 786-0 renal 97.9% | COLO 205 colon 55.2%

N#CSCc1ccc(CSC#N)c(Cl)c1
inactive: NCI-H23 lung 85.1% | NCI-H226 lung 93.1% | HOP-62 NSCLC 129% | NCI-H460 lung 75.5% | NCI-H522 lung 15.7% | A549/ATCC NSCLC 75.8% | 786-0 renal 73.2% | COLO 205 colon 45%
active: HOP-92 NSCLC 4.78%

COc1cc(/C=C(/C)C[N+](=O)[O-])ccc1O
inactive: NCI-H23 lung 98.3% | NCI-H226 lung 104% | HOP-62 NSCLC 103% | NCI-H460 lung 106% | HOP-92 NSCLC 98.4% | NCI-H522 lung 72% | A549/ATCC NSCLC 85.9% | 786-0 renal 99.5% | COLO 205 colon 86.8%

c1ccc2c(c1)Nc1cc3ccccc3cc1N2
inactive: NCI-H23 lung 30.3% | NCI-H226 lung 80.5% | HOP-62 NSCLC 41.4% | NCI-H460 lung 51.7% | HOP-92 NSCLC 85% | A549/ATCC NSCLC 41.5% | 786-0 renal 66.6%
active: NCI-H522 lung -14.7% | COLO 205 colon -43.7%

CCC1OC(OC)C=CC1=O (configuration not stated)
inactive: NCI-H23 lung 106% | NCI-H226 lung 103% | HOP-62 NSCLC 98.2% | NCI-H460 lung 108% | HOP-92 NSCLC 90.1% | NCI-H522 lung 95.5% | A549/ATCC NSCLC 102% | 786-0 renal 99.9% | COLO 205 colon 103%

O=C1NC(=O)/C(=C/C=C/c2ccccc2)S1
inactive: NCI-H23 lung 32.6% | NCI-H226 lung 75.8% | HOP-62 NSCLC 22.5% | NCI-H460 lung 10.6% | HOP-92 NSCLC 45.2% | NCI-H522 lung 24.4% | A549/ATCC NSCLC 89.1% | COLO 205 colon 80.7%
active: 786-0 renal 1.55%

Cc1ccnc2c1ccc1c(C)ccnc12
inactive: NCI-H23 lung 21.7% | NCI-H226 lung 17.4% | HOP-92 NSCLC 44.7% | NCI-H522 lung 11.8%
active: HOP-62 NSCLC 6.08% | NCI-H460 lung 5.29% | A549/ATCC NSCLC 8.87% | 786-0 renal 6.29% | COLO 205 colon 4.27%

Source: PubChem BioAssay (NCI)
